The list is not random: actives were taken first. Their share in the collection is about 31%.
CYP2C9 act: increases human cytochrome P450 2C9 activity | P11712 | recombinant CYP2C9, luciferin-H conversion, luminescence; active compounds read high; factor 1 = untreated enzyme, 0 = blocked | activation factor at 5 µM | hit rate 1.4% among 96,000 | AID 1024;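 active means activation factor of 2 or more for CYP2C9 at a 5 µM dose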;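 further: 0 = sulfaphenazole-blocked wells and 1 = vehicle-only wells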
CYP2C19 inhib: human CYP2C19 inhibition. CYP2C19 Supersomes, luciferin-H EGE luminescence, 30 min. inhibition, % at 5 µM. P33261. AID 778. hit rate 21% among 96,000;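 active means CYP2C19 inhibition above a set limit at 5 µM in the primary screen, cut at about 50% in these data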;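 further: plate controls were negative control wells for no effect and 2.5 mM tranylcypromine positive control for full effect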
Target sequence (P33261 whole entry, looked up): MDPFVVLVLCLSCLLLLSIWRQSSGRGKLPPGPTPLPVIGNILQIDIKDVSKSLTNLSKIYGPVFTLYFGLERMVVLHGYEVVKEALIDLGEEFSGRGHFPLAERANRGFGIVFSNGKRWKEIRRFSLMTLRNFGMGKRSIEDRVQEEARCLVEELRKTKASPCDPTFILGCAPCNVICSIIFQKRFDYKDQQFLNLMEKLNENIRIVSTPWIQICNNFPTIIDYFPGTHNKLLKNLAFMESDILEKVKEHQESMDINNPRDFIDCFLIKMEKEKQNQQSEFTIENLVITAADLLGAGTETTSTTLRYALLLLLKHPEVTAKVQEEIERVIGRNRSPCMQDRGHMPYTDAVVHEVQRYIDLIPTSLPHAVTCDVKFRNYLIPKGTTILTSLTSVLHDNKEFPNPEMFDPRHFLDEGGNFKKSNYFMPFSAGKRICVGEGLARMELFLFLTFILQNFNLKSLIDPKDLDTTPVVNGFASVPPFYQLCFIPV
CYP2C9 inhib: blocks human cytochrome P450 2C9; P11712; CYP2C9 Supersomes, luciferin-H conversion, luminescence; inhibition, % at 5 µM; hit rate 20% among 96,000; AID 777;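 active means blocking of liver enzyme CYP2C9 beyond about 50% at 5 µM, limit read from the data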
CYP2C19 activ: cytochrome P450 2C19 (human) activation | activation factor at 5 µM | recombinant CYP2C19, luciferin-H EGE luminescence; active compounds read high; 0 = fully inhibited enzyme, 1 = untreated enzyme | AID 1025 | 96,000 tested, under 10 active;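 active means activation factor of at least 2 at 5 µM in the primary screen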;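 further: 0 = wells with 2.5 mM tranylcypromine and 1 = vehicle-only wells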
* = called active by the depositor.

SMILES	CYP2C9 act	CYP2C19 inhib	CYP2C9 inhib	CYP2C19 activ
CCc1c(C(=O)Nc2ccc(OC)cc2)[nH]c(C)c1C(C)=O	0.9	27	14	0.7
Cc1ccc2c(c1)-c1c(ssc1=S)C(C)(C)N2C(=O)CSc1nncn1C	0.6	76*	43	0.2
COc1ccc(NC(=O)Cn2c(=O)n(CC(=O)NCc3ccco3)c(=O)c3ccccc32)cc1	0.9	0	9	1
Cc1nc(SCC(=O)NCc2ccco2)c2c3c(sc2n1)CCCC3	0.6	24	37	0.8
COc1ccc(NC(=O)c2cncc(Br)c2)c(S(=O)(=O)N2CCOCC2)c1	0.7	55*	28	0.4
O=C(c1ccco1)N1CCN(C(c2cccs2)c2sc3ncnn3c2O)CC1 (stereo unspecified)	0.6	52*	44	0.5
c1ccc(C(c2ccccc2)c2nc(-c3cccnc3)no2)cc1	0	86*	96*	0.1
Cc1[nH]nc(N2CCCCCC2)c1[N+](=O)[O-]	0.8	48	22	0.5
CCc1nnc(NC(=O)C(NS(=O)(=O)c2ccc3c(c2)OCCO3)C(C)C)s1 (stereo unspecified)	0.1	95*	90*	0.1
Cc1cc(C)n2ncc(C(=O)NCc3ccc(Cl)cc3)c2n1	0.6	75*	44	0.2
CC1CCC(C(C)C)C(OC(=O)COC(=O)c2cccn2C)C1 (stereo unspecified)	0.2	91*	80*	0.1
COc1ccc(CNC(=O)CN(Cc2ccc(C)cc2)S(=O)(=O)c2ccc(Cl)cc2)cc1	0.7	32	26	0.7
COC(=O)CCN(C(=O)c1cccc(OC(C)=O)c1)c1ccccn1	0.9	3	7	1
COc1ccc(NC(=O)CNS(=O)(=O)c2cccs2)cc1	0.6	53*	40	0.5
O=C1CC(c2ccccc2)CN1C(=O)c1ccccc1 (stereo unspecified)	1.1	52*	-10	0.5
Cn1c(C(=O)OC(C(=O)NC2CCCCC2)c2ccncc2)cc2sccc21 (stereo unspecified)	0.1	98*	91*	0
COc1ccc(-c2nsc3c(N4CCN(S(=O)(=O)c5ccccc5)CC4)ncnc23)cc1	0.8	16	20	0.8
CCOC(=O)C1CCCCN1Cc1ccc(C(F)(F)F)cc1 (stereo unspecified)	0.4	97*	62*	0
O=c1cc(N2CCC(Cc3ccccc3)CC2)[nH]c(=O)n1C1CCCCC1	0.8	16	20	0.8
COc1ccc(OCC(=O)N2CCN(S(=O)(=O)c3ccc(Cl)cc3)CC2)cc1	0.9	-4	9	1
CC(C)Oc1ccc(CNC2CCOC(C)(C)C2)cc1 (stereo unspecified)	1.3	-16	-31	1.2
CCOC(=O)c1ccccc1NC(=O)C1COc2ccccc2O1 (stereo unspecified)	0.7	87*	31	0.1
O=C(COc1ccc(Cl)cc1Cl)NC1CCSC1=O (stereo unspecified)	0.4	96*	60*	0
COc1ccccc1N1CCN(C(=O)C2CCN(S(=O)(=O)c3ccc(F)cc3)CC2)CC1	0.9	0	5	1
COc1ccc(C2C(C(=O)NCc3cccnc3)c3cc(OC)c(OC)cc3C(=O)N2C)cc1 (stereo unspecified)	0.7	17	29	0.8
SMILES	CYP2C9 act	CYP2C19 inhib	CYP2C9 inhib	CYP2C19 activ
CCCn1c(SCC(=O)Nc2ccccc2-c2ccccc2)nnc1-c1ccoc1C	0.1	82*	87*	0.2
COc1ccc(NC(=S)Nc2ncccc2C)c(OC)c1	0.9	76*	14	0.2
O=C(CSc1ccc2nnc(-c3cccnc3)n2n1)NCc1ccc2c(c1)OCO2	0.9	-13	11	1.1
Oc1cccc(C(=S)N2CCN(Cc3ccccc3)CC2)c1	0.3	100*	68*	0
COc1cc2c(cc1NC(=O)CSc1nnc(COc3ccc(Cl)cc3)n1C)oc1ccccc12	0.6	23	42	0.8
O=C(CCCOc1ccccc1)NCC1CCCO1 (stereo unspecified)	1	27	-2	0.7
COc1cccc2c(=O)c3c(cnn3C)n(C)c12	1.2	12	-18	0.9
Cc1cc(C)n(-c2nc(SCCN(C)C)c3c4c(sc3n2)COC(C)(C)C4)n1	0.7	23	26	0.8
COCCNC(=O)c1ccccc1NC(=O)c1ccccc1N(C)S(=O)(=O)c1ccccc1	0.1	100*	93*	0
COc1cccc(C(=O)Nc2cc(=O)n(C)c(=O)n2C)c1OC	1	4	4	1
CCOC(=O)CC(C(=O)OCC)P(=O)(c1ccccc1)c1ccccc1 (stereo unspecified)	1	1	-3	1
CN(C)C(CNC(=O)c1cccc(S(=O)(=O)N2CC3(C)CC2CC(C)(C)C3)c1)c1ccco1 (stereo unspecified)	0.3	75*	73*	0.3

Assay outcomes as filed in PubChem.
